# Results as given in PubChem BioAssay AID1626 (SRMLSC, 2009).
# Out of some 220,000 compounds screened, about 2,000 (0.91%) were called active. Inconclusive results (about 2%) are left out. Not all results are given here. Potency and affinity values are given separately. A number with no mark means an inactive call. No stated cut-off is given here; in the data, inconclusive means inhibition above about 80% without an active follow-up result; inactive means below that; test concentration not stated here.
# Assay: M. tuberculosis H37Rv growth inhibitors, H37Rv strain (AID 1626);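 further: bacteria incubated seven days before Alamar blue readout; 0% = bacteria only wells and 100% = bacteria with antibiotic wells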
# Details: stronger effect = higher value, concentration not given here
row,Structure (SMILES),inhibition [%]
1,CCC(=O)N(C)CCc1cc2c(c(OC)c1/C=N/NC(=O)[C@H]1C[C@@H]1c1ccccc1)OCO2,-2.15
2,CN(C)c1ccc(NC(=S)NC(=O)/C=C/c2ccc(Cl)cc2)cc1,5.85
3,COc1cc(C(CCN2CCOCC2)c2c(OC)cc(OC)c3c(C)cc(=O)oc23)cc(OC)c1OC (stereo not drawn),-15.3
4,COc1cc(C(CCN2CCCCC2)c2c(OC)cc(OC)c3c(C)cc(=O)oc23)cc(OC)c1OC (stereo not drawn),-3.67
5,COc1cc(C(CCN2CCCC2)c2c(OC)cc(OC)c3c(C)cc(=O)oc23)cc(OC)c1OC (stereo not drawn),-6.56
6,COc1cc(C(CCN2CCCC2)c2c(OC)cc(OC)c3ccc(=O)oc23)cc(OC)c1OC (stereo not drawn),-13
7,Cn1nc(-c2ccc(OCC(N)=O)cc2)c2ccccc2c1=O,9.43
8,O=S(=O)(Nc1ccc(-c2cn3ccsc3n2)cc1)c1ccc2c(c1)OCCO2,-7.36
9,O=C(O)c1cccc(CSc2ncn[nH]2)c1,3.99
10,Cc1ccc(-n2cc(CN(C)Cc3nccn3C)c(-c3ccc(F)cc3)n2)cc1,60.4
11,CN(Cc1cn(-c2ccccc2)nc1-c1ccc2c(c1)OCO2)Cc1nccn1C,2.66
12,Cc1ccc(-n2cc(CN3CCN(Cc4nccn4C)CC3)c(-c3cccc(C)c3)n2)cc1,-0.87
13,CCn1ccnc1CNCc1cn(-c2cc(C)ccc2C)nc1-c1ccccc1,72
14,CN(Cc1ncc[nH]1)Cc1cn(-c2ccccc2)nc1-c1ccc2c(c1)OCO2,6.67
15,CCn1ccnc1CN(C)Cc1cn(-c2ccccc2)nc1-c1ccc(OC)cc1F,15
16,Cc1ccc(C)c(-n2cc(CNCCCn3cccn3)c(-c3ccccc3)n2)c1,-1.54
17,Cc1ccc(-n2cc(CN(C)CCc3cn[nH]c3)c(-c3cccc(C)c3)n2)cc1,6.61
18,CCS(=O)(=O)c1nc(S(=O)(=O)c2ccc(C)cc2)c(NCCCN(C)C)s1,-3.12
19,Cc1cccc(C(=O)N(c2ccccn2)C(C)c2ccco2)c1 (stereo not drawn),-1.89
20,CC(c1ccccc1F)n1cc(C(=O)NCc2ccncc2)nn1 (stereo not drawn),-6.06
21,O=C(NNC(=O)c1cc2cc(OC(F)(F)F)ccc2[nH]1)c1cccc(C(F)(F)F)c1,0.47
22,CN(C)S(=O)(=O)c1ccc2c(c1)c(=O)c(C(=O)NCCCN1CCCCCC1)cn2C,0.45
23,O=C(COC(=O)c1ccccc1O)Nc1cc([N+](=O)[O-])ccc1Cl,-5.14
24,S=C(NC1CCCCC1)c1ccc2c(c1)OCO2,0.26

row,Structure (SMILES),inhibition [%]
1,CCN1CC(CN(C)Cc2cn(-c3ccc(C)cc3)nc2-c2cccc(C)c2)CC1=O (stereo not drawn),13.5
2,Cc1ccc(-n2cc(CNCCCn3cccn3)c(-c3cccc(C)c3)n2)cc1,69.4
3,CCCCOC(=O)c1ccc(N)cc1,78.1
4,CC(C)OC(=O)c1ccc(NC(=O)c2ccccc2)cc1,69.1
5,CCC(=O)Nc1cccc2c1C(=O)N(C)C2=O,-8.82
6,COc1ccc(CCNC(=O)Cc2nn(C)c(=O)c3ccccc23)cc1OC,1
7,Cc1nnc(NC(=O)CSc2nnc(Cc3cccn3C)n2-c2cccc(C(F)(F)F)c2)s1,4.46
8,CC(C)CN(C(=O)COC(=O)c1ccc(-c2ccccc2)cc1)C1CCS(=O)(=O)C1 (stereo not drawn),4.21
9,CCc1ccc2[nH]c(=O)c(C(c3nnnn3CCOC)N3CCN(c4ccccc4)CC3)cc2c1 (stereo not drawn),2.21
10,COc1ccc2cc(C(c3nnnn3CCc3ccccc3)N3CCC(O)CC3)c(=O)[nH]c2c1 (stereo not drawn),4.28
11,O=C(Cn1c(-c2cscn2)nc2ccccc21)Nc1ccc2ccccc2c1,5.71
12,CC(=O)NCCn1c(SCC(=O)c2ccc(Cl)cc2)nc2ccccc2c1=O,-2.5
13,Cc1ccc(NC(=O)c2ccc([N+](=O)[O-])cc2Cl)nc1,1.78
14,Cc1c(C(=O)N2CCCCC2)sc(NC(=O)C2CC2)c1C#N,-1.68
15,Cc1c(C(=O)N2CCCCC2)sc(NC(=O)C(C)C)c1C#N,-2.5
16,CCCC1=NN(C(=O)Cc2ccc(OC)c(OC)c2)C(O)(C(F)(F)F)C1 (stereo not drawn),7.79
17,COc1ccc(-c2oc3ccccc3c(=O)c2OC(C)=O)cc1,67.5
18,O=C(O)COc1c(-c2ccco2)oc2ccccc2c1=O,-8.35
19,CCC(C)NS(=O)(=O)c1ccc(NC(C)=O)cc1 (stereo not drawn),-1.33
20,CC(C)OCC(O)CS(=O)Cc1ccccc1 (stereo not drawn),-8.07
21,CCC(=O)Nc1ccc2nc(C)n(CC(=O)Nc3ccccc3)c(=O)c2c1,-7.72
22,N=c1c2c(ncn1Cc1ccco1)Oc1ccc3ccccc3c1C2c1ccccc1 (stereo not drawn),20.9
23,COc1ccc(C2c3ccc4ccccc4c3Oc3ncn(Cc4ccco4)c(=N)c32)cc1OC (stereo not drawn),8.86
24,Cc1cnc(C(=O)OCC(=O)Nc2ccc(Oc3ccccc3)cc2)cn1,38

row,Structure (SMILES),inhibition [%]
1,Fc1ccc2[nH]c3c(N4CCc5ccccc5C4)ncnc3c2c1,4.31
2,Brc1ccc2[nH]c3c(N4CCc5ccccc5C4)ncnc3c2c1,5.42
3,Cc1ccc2c(c1)c1ncnc(N3CCN(c4ccccc4)CC3)c1n2C,0.76
4,Cc1ccc2c(c1)c1ncnc(N3CCC4(CC3)OCCO4)c1n2C,-2.11
5,CCN(CC(=O)NCc1cccs1)C(=O)c1ccc(S(=O)(=O)N(C)C)cc1,2.21
6,COc1cccc(NC(=O)CN2CCN(S(=O)(=O)c3ccc(F)cc3)CC2)c1,-7.83
7,O=C1/C(=C\c2ccc(Cl)c(Cl)c2)N2CCC1CC2,15.2
8,COc1ccc(NCC(=O)Nc2ccc(Br)cc2F)c(OC)c1,75.1
9,CCOc1ccc(OCCC(=O)Nc2ccc(F)cc2C)cc1,-6.9
10,CCOC(=O)Nc1ccc(C)cc1C,0.47
11,Cc1ccc(NC(=O)CNc2ccc(OC(C)C)cc2)c(C)c1,46.8
12,Cc1ccc(NC(=O)CCC(=O)NNC(=O)COc2ccccc2)c(C)c1,2.24
13,COc1ccc(Cl)cc1NC(=O)CNc1ccc(F)cc1C,6.38
14,Cc1ccc(NC(=O)C(=O)NCCOc2ccc(Cl)cc2)c(C)c1,7.98
15,CCOc1ccc(NC(=O)CNc2ccc(C)cc2Cl)cc1,-1.87
16,C[C@@H]1CC[C@]2(O[C@@H](CCO)C[C@@H](O)[C@@H]2O)O1,-6.09
17,Cc1nc2sc(C(c3cccc(F)c3)N3CCC(C)CC3)c(O)n2n1 (stereo not drawn),-7.23
18,O=S(=O)(c1ccc(Cl)c(S(=O)(=O)N2CCCC2)c1)N1CCCC1,-11.7
19,CC(=O)c1ccc(N2CCN(C(=O)C3(S(=O)(=O)c4ccc(Cl)cc4)CC3)CC2)cc1,1.33
20,Cc1cc(N2CCN(C)CC2)nc2ccc(NC(=S)N3CCCCC3)cc12,30.4
21,CN(C(=O)COc1ccc(S(=O)(=O)N2CCOCC2)cc1[N+](=O)[O-])C1CCS(=O)(=O)C1 (stereo not drawn),-7.08
22,COc1ccc(NC(=O)c2cccnc2N2CCOCC2)cc1,4.7
23,COc1ccccc1NC(=S)N(CCCN1CCOCC1)Cc1cccs1,-3.58
24,CCc1cccc2c(C(=O)COC(=O)c3ccccc3)c[nH]c12,7.6

row,Structure (SMILES),inhibition [%]
1,O=C(COC(=O)c1ccc([N+](=O)[O-])s1)NCc1ccccc1,17.7
2,Cc1[nH]c2ccccc2c1C(=O)COC(=O)c1ccc([N+](=O)[O-])s1,99.3
3,CCc1cccc2c(C(=O)COC(=O)c3ccc(O)cc3)c[nH]c12,2.75
4,CCN(C(=O)CCCC(=O)N(CC)c1ccccc1)c1ccccc1,-1.06
5,Cc1cc(C)nc(SCC(=O)Nc2ccc(S(=O)(=O)Nc3onc(C)c3C)cc2)n1,-9.62
6,CC(C)(C)CN1CCNC(=O)C1CC(=O)N1CCN(c2ccccc2)CC1 (stereo not drawn),-2.51
7,O=C(NCc1cccc(C(F)(F)F)c1)c1cc(Cl)ccc1Cl,15
8,CC1=Nc2ccccc2/C1=C\c1nc(-c2ccc(F)cc2)oc1O,54.8
9,CC1=Nc2ccccc2/C1=C\c1nc(-c2ccccc2)oc1O,3.61
10,CC(C)(C)CC(C)(C)NC(=O)CSCC(=O)Nc1ccc2ccccc2c1,-8.35
11,O=C(CSCc1ccc(C(=O)O)cc1)Nc1ccc2ccccc2c1,35.7
12,O=C(O)CSCC(=O)NCc1ccccc1,-2.1
13,CC(C)c1ccc(CNC(=O)CCc2ccccc2)cc1,6.15
14,CCN(CC)C(=N)/C(C#N)=N/Nc1ccccc1,-13.5
15,Cn1cccc1C(=O)NC(=O)COC(=O)CNC(=O)c1ccc(Cl)cc1Cl,-13
16,O=C(Cn1nc(C(F)(F)F)c2c1CCCC2)Nc1ccc2c(c1)OCO2,-0.66
17,CCOc1ccc(C2=NNC(c3cccnc3)=Nc3ccc(OC)cc32)cc1,1.63
18,N#CCCn1c(C(C#N)(CCC#N)CCC#N)nc2ccccc21,-2.99
19,COc1ccc(C(=O)ON=C2C=C(C)C(=O)C(C)=C2)cc1,-2.82
20,COc1ccc(S(=O)(=O)N=C2C=C(C)C(=O)C(C)=C2)cc1,-5.5
21,COc1cc(C(C(=O)NC(C)(C)C)N(Cc2ccc3c(c2)OCO3)C(=O)c2cnccn2)cc(OC)c1OC (stereo not drawn),-6.38
